Bioassay records deposited in PubChem BioAssay by The Scripps Research Institute Molecular Screening Center.
OPRM1-OPRD1 inv: inverse agonist of human OPRM1-OPRD1 heterodimerization | cell-based MOR-DOR heterodimer luminescence, inverse agonism | AID 504357 | hit rate 0.21% among 340,000 | P35372+P41143 | inhibition, % at 9.3 µM; in the data active = inhibition above about 22%, passing the limit was not always enough
HTR5A ag: HTR5A agonism, opioid heterodimer counter-screen; P47898; hit rate 0.61% among 340,000; activation, % at 9.3 µM; HTR5A agonist assay, luminescence, cell-based; in the data active = activation mostly above about 9.5%, no sharp cut-off; inactive = mostly below about 7.6%
Target sequence (P47898 whole entry, looked up): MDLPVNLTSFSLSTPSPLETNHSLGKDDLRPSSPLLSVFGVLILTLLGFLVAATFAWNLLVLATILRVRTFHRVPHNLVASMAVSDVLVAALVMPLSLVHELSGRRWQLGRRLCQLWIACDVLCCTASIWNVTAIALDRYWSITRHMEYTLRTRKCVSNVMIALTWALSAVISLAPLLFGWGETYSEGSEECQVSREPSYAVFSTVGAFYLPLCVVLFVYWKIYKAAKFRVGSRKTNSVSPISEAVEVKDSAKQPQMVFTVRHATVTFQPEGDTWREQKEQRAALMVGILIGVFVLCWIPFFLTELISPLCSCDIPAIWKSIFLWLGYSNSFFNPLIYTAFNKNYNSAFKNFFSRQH
HTR5A inv ctr: inverse agonist of human HTR5A in OPRM1-OPRD1 counter-screen | AID 504634 | hit rate 0.083% among 340,000 | inhibition, % at 9.3 µM | HTR5A cell line, luminescence, inverse agonism; in the data active = inhibition mostly above about 23%, no sharp cut-off; inactive = mostly below about 18%
MOR-DOR ag: OPRM1-OPRD1 heterodimerization agonism. P35372+P41143. cells, luminescence. activation, % at 9.3 µM. hit rate 0.3% among 340,000. AID 504326; in the data active = activation above about 18%
Large screens that a line does not name were inactive. A selection: hits, their analogues and other compounds. The true share with any hit is near 1.1%.

COc1ccccc1N/C=C(\C#N)c1nc2ccccc2[nH]1	HTR5A ag 13
CCCCSc1ccc(NC(=O)c2cccnc2)cc1	HTR5A ag 11.9
COc1ccc(NC(=O)C2CCN(S(=O)(=O)c3c(C)noc3C)CC2)cc1Cl	none
CC(NCCC1(C(C)C)CCOC(C)(C)C1)c1cccs1 (stereo not given)	none
CCCS(=O)(=O)N1CCCC(C(=O)NCCCOC(C)C)C1 (stereo not given)	none
COc1ccc(CNC(=O)COC(=O)c2c(NC(C)=O)sc(C)c2C)cc1	HTR5A ag 14
COc1ccc(C)cc1NC(=O)C1CCN(S(C)(=O)=O)CC1	none
NC(=O)c1ccc(N=C2C(=O)Nc3ccc([N+](=O)[O-])cc32)cc1	none
CCOc1ccc(OCc2ccc(C(=O)Nc3cccnc3)cc2)cc1	none
COc1ccc(NC(=O)c2cccs2)cn1	none
CCOC(=O)c1c(-c2ccc(F)cc2)csc1NC(=O)CCN1CCOCC1	none
COc1cccc(CNC(=O)CCS(=O)(=O)c2cccc3nonc23)c1	HTR5A ag 13
COc1cc(/C(C)=N/NC(=O)c2ccc(CSc3nncn3C)cc2)cc(OC)c1OC	HTR5A ag 10
CC1(C)Cc2cccc(OCC(=O)Nc3ccccc3F)c2O1	none
Cc1cccc(C)c1OCc1cc(C(=O)NCC2CCCCC2)no1	none
Oc1cccc(C(O)CNCc2ccc(OCc3ccc(Cl)cc3Cl)cc2)c1 (stereo not given)	HTR5A ag 12
Cc1ccc(NC(=O)COc2cccc3c2OC(C)(C)C3)c(O)c1	HTR5A ag 13
COC(=O)[C@@H]1Cc2c([nH]c3ccccc23)C(C)(C)N1C(=O)CCl	HTR5A ag 41, MOR-DOR ag 37
Cc1cc(C)cc(NC(=O)C(=O)NCCc2c[nH]c3ccccc23)c1	HTR5A ag 14.0
Cc1cccc(CCNS(=O)(=O)c2ccc3c(c2)NC(=O)C(C)S3)c1 (stereo not given)	none
COc1ccc(-n2nnnc2SCC(=O)c2cccc(OC)c2)cc1	none
CC(=O)NS(=O)(=O)c1ccc(Nc2ccc([N+](=O)[O-])c3nonc23)cc1	none
CC(C)C[C@H](NC(=O)c1nc[nH]c1C(=O)N1CCN(C(=O)OC(C)(C)C)CC1)C(=O)OCc1ccccc1	none
CCc1ccccc1S(=O)(=O)Cc1ccc(C(=O)NC(C)C)o1	HTR5A ag 13
CC(C)N(CC(=O)Nc1ccc(Cl)cc1C(F)(F)F)C(=O)CCl	HTR5A ag 12
Cc1ccccc1-c1cccc([C@@H]2C[C@H]3[C@H](CON3C)CN2C(=O)CCc2ccccc2)c1	none
CCOC(=O)C1CCCN(C(=O)COc2ccc(C(=O)c3ccccc3)cc2)C1 (stereo not given)	none
O=S(=O)(Nc1cccc(-c2ccc(N3CCCCCC3)nn2)c1)c1ccc(C(F)(F)F)cc1	HTR5A ag 11
COc1ccc2c(=O)c(-c3cnn(-c4ccccc4)c3)c(C)oc2c1	none
CCC(C)c1ccccc1O (stereo not given)	none
CSc1ncccc1C(=O)OCC(=O)NC(C)CCc1ccccc1 (stereo not given)	none
CCOC(=O)c1c(NC(=O)CN2CCCCC2)sc(CN(C)C)c1-c1ccccc1	HTR5A ag 8.1
CCn1c(=O)cc(SCC(=O)N2CCN(c3ccccc3F)CC2)c2ccccc21	HTR5A ag 13
COC(=O)C1=C(O)CSC1=Nc1cccc(C(F)(F)F)c1	HTR5A ag 14
Cc1cc(C)c2sc(N(CCCN(C)C)C(=O)c3ccc(S(=O)(=O)N4CCc5ccccc5C4)cc3)nc2c1	HTR5A ag 33, MOR-DOR ag 29
CCCC[C@@H]1C=C(C(=O)O)[C@H](c2ccc(Br)cc2)N1S(=O)(=O)c1ccc(C)cc1	none
CCn1c(=O)cc(OCC(=O)NCCc2cccc(C)c2)c2ccccc21	HTR5A ag 12
